The supplement of paper PMC11732987, “Enantioselective OTUD7B fragment discovery through chemoproteomics screening and high-throughput optimisation” (Communications Chemistry, 2025)

How the values were obtained:
Experiment in all cases: log2 ratio of Biotin-Ahx-Ub-VS probe labelling (fragment/DMSO); higher = less target engagement (more negative = stronger competition), active = hit call of the paper (q ≤ 0.05, log2 ratio ≤ -1)
Conditions in all cases: compound concentration: 200 uM; treatment time: 3 h
USP34 = USP34 (UniProt Q70CQ2)
Sequence of USP34 (Q70CQ2 whole entry, the tested form may be a part): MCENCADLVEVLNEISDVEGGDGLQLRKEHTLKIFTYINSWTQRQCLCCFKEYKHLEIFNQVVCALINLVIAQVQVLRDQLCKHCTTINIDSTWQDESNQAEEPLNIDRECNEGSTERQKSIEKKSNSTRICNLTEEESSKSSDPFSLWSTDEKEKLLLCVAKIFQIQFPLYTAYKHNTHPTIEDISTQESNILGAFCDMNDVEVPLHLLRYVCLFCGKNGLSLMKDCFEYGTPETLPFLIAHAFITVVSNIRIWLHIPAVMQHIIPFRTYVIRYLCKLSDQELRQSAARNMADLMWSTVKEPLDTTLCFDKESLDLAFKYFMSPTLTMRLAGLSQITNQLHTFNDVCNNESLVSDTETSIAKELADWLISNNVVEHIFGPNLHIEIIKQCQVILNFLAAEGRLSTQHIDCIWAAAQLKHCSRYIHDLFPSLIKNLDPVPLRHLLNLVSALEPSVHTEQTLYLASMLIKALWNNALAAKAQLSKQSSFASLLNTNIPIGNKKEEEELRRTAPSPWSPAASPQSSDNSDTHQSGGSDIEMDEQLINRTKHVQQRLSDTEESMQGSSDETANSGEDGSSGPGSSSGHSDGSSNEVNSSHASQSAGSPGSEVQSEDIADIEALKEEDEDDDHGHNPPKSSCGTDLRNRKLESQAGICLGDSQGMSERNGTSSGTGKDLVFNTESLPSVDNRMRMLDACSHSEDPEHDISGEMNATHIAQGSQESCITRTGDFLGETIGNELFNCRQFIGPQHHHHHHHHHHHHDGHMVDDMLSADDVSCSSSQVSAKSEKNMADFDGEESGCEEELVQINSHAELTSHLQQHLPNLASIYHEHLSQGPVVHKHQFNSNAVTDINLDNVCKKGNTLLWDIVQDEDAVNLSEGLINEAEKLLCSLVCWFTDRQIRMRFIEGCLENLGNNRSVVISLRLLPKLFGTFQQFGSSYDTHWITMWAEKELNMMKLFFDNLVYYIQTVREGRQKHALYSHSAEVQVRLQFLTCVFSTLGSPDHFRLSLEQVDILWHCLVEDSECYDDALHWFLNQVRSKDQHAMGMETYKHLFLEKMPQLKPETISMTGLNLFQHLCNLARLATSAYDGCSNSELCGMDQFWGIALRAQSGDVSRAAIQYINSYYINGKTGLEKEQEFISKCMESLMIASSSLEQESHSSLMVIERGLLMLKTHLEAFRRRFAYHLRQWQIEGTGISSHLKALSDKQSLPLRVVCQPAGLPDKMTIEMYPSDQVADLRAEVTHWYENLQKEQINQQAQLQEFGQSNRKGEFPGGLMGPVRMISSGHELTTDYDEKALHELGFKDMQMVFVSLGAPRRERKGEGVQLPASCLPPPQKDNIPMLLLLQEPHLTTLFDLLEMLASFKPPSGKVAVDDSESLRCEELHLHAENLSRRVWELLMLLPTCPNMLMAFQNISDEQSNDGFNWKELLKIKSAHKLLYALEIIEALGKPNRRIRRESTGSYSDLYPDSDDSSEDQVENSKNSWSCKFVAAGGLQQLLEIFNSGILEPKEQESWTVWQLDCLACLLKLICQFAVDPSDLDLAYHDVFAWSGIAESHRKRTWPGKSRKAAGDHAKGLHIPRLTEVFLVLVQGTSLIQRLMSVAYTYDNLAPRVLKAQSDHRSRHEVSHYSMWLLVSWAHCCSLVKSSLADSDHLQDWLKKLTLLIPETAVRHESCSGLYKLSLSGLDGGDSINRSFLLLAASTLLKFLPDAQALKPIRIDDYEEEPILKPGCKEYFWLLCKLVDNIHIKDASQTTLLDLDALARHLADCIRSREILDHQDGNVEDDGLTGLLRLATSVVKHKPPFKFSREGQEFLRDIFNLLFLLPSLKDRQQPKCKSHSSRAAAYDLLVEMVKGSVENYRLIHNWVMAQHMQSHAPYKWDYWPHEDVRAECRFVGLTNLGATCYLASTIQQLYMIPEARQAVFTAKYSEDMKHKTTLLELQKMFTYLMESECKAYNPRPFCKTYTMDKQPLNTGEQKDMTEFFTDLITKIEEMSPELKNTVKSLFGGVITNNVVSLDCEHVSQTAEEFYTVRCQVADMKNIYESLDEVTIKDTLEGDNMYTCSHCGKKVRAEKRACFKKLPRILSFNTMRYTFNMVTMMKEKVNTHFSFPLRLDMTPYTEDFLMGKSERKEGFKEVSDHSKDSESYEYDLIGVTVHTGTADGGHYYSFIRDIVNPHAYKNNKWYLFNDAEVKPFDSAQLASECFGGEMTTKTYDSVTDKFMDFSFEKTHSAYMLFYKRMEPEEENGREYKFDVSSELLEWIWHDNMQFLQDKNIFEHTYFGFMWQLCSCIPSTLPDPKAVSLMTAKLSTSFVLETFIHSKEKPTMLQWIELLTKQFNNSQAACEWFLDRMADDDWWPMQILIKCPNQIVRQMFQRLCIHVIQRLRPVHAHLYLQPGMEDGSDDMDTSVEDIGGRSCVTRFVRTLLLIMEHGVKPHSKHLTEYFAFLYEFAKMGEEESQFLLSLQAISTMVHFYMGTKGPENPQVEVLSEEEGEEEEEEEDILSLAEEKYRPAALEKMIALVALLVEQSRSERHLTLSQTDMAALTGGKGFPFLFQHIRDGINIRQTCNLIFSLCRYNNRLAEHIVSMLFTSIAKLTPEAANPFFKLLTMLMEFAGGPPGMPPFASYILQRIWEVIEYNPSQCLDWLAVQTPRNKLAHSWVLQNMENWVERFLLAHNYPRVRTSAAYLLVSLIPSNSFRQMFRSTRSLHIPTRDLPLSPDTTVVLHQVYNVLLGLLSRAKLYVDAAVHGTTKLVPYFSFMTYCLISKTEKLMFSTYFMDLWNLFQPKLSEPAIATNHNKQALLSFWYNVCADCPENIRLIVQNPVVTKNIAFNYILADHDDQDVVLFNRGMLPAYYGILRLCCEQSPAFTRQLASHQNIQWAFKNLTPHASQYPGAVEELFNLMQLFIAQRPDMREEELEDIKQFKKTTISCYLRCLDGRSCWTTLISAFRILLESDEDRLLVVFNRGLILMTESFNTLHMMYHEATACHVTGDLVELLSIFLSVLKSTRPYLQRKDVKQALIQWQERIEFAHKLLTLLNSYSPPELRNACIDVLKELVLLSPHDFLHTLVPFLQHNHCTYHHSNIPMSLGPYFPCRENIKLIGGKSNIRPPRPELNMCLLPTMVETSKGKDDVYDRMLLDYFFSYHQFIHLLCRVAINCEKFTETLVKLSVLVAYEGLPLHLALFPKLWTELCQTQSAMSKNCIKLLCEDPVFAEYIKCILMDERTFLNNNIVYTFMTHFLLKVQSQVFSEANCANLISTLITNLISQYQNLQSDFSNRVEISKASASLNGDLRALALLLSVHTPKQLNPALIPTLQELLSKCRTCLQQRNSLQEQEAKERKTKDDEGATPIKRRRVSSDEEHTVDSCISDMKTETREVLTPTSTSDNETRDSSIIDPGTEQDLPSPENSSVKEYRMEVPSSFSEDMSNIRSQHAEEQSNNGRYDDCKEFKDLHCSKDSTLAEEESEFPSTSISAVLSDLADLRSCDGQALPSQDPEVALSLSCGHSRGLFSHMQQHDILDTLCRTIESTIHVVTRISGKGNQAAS
How it was run: (§1)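 Fragment (200 µM) or vehicle was incubated for 3 h with triplicate HEK293T lysate samples of 495 µg, which were then treated with Biotin-Ahx-Ub-VS at 0.5 µM final for 1 h. Labelled DUBs were enriched on NeutrAvidin, digested with LysC and trypsin, and analysed by diaPASEF LC-MS/MS. Values are average log2 fragment/vehicle ratios from an unpaired t-test on global-median-normalised Spectronaut label-free quantities, using proteins with ≥2 unique peptides.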

USP36 = target: T1, USP36 (UniProt Q9P275)
T1 sequence (whole entry): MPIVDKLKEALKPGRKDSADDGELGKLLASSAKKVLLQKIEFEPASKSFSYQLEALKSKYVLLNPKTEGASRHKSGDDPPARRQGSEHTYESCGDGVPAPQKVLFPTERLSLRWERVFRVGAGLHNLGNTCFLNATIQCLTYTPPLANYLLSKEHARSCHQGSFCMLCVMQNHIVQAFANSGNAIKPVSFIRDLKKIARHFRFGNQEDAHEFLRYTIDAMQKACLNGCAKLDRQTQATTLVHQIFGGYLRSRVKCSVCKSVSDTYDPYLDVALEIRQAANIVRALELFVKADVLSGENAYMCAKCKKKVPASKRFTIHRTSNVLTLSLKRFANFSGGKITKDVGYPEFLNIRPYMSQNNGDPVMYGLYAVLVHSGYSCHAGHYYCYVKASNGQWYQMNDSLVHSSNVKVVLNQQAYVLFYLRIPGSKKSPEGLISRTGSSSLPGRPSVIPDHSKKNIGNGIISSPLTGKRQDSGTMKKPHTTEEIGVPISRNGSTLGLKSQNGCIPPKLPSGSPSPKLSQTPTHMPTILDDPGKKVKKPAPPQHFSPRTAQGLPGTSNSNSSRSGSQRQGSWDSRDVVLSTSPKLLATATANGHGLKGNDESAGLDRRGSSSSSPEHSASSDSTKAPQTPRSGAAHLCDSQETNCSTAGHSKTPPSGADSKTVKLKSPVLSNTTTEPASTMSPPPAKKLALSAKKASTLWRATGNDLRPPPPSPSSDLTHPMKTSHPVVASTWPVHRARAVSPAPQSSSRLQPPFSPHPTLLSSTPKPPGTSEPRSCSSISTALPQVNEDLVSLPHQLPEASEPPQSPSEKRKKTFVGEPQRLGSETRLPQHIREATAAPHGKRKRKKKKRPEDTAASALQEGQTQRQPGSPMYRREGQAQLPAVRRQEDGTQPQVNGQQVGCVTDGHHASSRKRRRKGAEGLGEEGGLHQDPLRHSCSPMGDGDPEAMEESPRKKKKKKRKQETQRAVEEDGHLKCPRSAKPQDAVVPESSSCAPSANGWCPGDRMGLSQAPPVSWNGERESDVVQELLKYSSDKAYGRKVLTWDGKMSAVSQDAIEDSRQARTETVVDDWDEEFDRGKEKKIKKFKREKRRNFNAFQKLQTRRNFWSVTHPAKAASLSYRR
How it was run: as §1

USP38 = target: T2, USP38 (UniProt Q8NB14)
T2 sequence (whole entry): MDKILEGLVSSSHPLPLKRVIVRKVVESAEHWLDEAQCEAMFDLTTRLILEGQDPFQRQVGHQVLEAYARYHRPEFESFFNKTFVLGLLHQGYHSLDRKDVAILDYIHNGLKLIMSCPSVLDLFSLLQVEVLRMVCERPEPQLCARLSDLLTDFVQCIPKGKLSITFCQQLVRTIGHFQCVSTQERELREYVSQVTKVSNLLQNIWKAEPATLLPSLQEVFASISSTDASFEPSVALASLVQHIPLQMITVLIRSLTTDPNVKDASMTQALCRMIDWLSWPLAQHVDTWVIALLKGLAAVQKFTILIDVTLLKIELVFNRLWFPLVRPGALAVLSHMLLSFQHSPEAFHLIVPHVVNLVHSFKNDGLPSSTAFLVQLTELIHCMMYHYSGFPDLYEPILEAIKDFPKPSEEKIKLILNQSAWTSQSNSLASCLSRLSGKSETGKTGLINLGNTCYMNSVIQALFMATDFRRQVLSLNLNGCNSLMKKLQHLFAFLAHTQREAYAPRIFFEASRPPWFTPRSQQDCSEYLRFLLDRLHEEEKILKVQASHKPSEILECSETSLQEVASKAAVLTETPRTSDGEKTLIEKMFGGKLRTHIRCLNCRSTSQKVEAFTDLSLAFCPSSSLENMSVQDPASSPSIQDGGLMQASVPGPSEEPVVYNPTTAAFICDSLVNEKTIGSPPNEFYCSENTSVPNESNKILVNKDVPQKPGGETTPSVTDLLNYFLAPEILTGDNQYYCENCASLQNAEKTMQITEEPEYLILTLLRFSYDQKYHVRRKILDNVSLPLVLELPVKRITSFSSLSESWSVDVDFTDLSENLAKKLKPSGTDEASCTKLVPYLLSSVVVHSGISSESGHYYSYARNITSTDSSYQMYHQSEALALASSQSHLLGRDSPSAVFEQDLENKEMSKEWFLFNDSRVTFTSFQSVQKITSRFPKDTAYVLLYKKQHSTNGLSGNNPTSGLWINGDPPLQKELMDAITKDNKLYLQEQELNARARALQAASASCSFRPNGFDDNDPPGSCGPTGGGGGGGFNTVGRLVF
How it was run: as §1

USP39 = target: T3, USP39 (UniProt Q53GS9)
T3 sequence (whole entry): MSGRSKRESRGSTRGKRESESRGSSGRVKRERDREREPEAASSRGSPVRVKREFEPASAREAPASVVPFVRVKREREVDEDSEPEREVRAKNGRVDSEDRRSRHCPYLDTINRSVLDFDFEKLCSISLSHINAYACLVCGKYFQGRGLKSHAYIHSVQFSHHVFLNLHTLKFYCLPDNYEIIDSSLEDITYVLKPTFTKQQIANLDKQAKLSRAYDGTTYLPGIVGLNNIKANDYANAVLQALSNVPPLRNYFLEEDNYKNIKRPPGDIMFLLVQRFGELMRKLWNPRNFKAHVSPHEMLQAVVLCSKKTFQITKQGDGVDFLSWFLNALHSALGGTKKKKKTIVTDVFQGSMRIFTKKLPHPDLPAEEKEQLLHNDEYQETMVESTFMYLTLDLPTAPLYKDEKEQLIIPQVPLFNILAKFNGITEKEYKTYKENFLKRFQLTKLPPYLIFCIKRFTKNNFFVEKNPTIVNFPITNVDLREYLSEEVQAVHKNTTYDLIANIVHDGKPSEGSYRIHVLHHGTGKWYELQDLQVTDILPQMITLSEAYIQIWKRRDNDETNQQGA
How it was run: as §1

USP4 = target: T4, USP4 (UniProt Q13107)
T4 sequence (whole entry): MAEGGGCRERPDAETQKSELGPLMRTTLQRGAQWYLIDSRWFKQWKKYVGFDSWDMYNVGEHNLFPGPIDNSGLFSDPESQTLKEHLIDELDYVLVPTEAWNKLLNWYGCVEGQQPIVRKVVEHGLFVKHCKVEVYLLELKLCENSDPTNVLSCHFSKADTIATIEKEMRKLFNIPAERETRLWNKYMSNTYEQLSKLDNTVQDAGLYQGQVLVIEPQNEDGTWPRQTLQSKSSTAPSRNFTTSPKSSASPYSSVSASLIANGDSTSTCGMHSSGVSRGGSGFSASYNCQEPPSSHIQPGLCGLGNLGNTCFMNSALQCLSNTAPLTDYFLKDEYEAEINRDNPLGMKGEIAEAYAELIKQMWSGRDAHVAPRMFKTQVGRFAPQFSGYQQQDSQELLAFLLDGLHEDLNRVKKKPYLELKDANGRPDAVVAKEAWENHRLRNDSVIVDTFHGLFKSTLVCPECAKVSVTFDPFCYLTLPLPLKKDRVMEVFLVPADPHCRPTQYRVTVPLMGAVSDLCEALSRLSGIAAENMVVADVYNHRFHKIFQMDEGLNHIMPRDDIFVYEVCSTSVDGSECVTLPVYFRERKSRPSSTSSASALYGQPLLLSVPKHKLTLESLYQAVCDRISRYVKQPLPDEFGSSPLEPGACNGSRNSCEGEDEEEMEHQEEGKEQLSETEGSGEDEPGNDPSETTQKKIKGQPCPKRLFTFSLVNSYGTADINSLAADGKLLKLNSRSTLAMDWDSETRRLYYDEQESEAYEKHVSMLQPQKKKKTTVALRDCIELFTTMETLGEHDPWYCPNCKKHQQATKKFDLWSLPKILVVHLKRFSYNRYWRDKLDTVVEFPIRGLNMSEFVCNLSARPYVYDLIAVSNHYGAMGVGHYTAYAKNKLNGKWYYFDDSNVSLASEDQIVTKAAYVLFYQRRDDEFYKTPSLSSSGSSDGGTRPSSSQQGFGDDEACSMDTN
How it was run: as §1

Measured: log2 ratio of Biotin-Ahx-Ub-VS probe labelling

NC(=O)C1CCCN(C(=O)CCl)C1 (stereo not given)
inactive: USP34 -0.00128 | USP36 0.0237 | USP38 -0.242 | USP39 -0.334 | USP4 -0.0203
